# High-throughput results deposited in PubChem BioAssay by National Center for Advancing Translational Sciences (NCATS).
# This excerpt belongs to a sample that is enriched for hits.
# Pf Dd2 growth = inhibitors of Plasmodium falciparum Dd2 growth; P. falciparum Dd2 growth, SYBR Green, 72 h; Potency, µM (highest dose often 28.9 µM), inactives show top-dose activity, negative = inhibition, actives largely listed as inhibitors; 4.3% of 120,000 active; AID 1347417; active means well fitted inhibition curve with a large enough effect;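 further: plate controls were DMSO vehicle for no effect and reference drug for full effect; nearly all actives have a fitted effect of over 65% in size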
#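 Infected erythrocytes (Dd2, 0.3% parasitemia, 2.5% hematocrit final) are added to compound in RPMI-1640/Albumax II medium, grown 72 h at 37C in low oxygen, then lysed with saponin/Triton-X containing SYBR Green and read by fluorescence.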
# * hit, by the source's call; i = inactive; [ ] = dose if it differs, or a comment. Potency means the concentration at half of the fitted maximal effect.
SMILES,Pf Dd2 growth
COc1cc2nc(NCc3ccc(C)cc3)n3nc(-c4ccccc4)nc3c2cc1OC,0.1µM*
Cc1c(Cl)cccc1NC(=O)N1CCC(OC2CCN(S(C)(=O)=O)CC2)CC1,32%
CCOc1ccc(NC(=O)CN2C=C(C(=O)OC)C(C)=NS2(=O)=O)cc1,58%
CCOCCCNC(=O)[C@H]1CN(Cc2ccccc2)C[C@H]1C(=O)O,11%
Cc1ccc(C(=O)N2CCCCCCN(C)C(=O)[C@@H]3CCC[C@@H]32)cn1,-1%
O=C(Nc1ccc(Cl)cc1)c1nc2c(o1)CCN(CC1CCCC1)CC2,-7%[44.1 µM]
COc1ccc(C2=NOC3(CCN(Cc4ccc(F)cc4)C3)C2)cc1 (stereo unspecified),4µM*
O=C(CC1CCNC1)NC1CC1 (stereo unspecified),12%
Cc1ccc(C(=O)N(Cc2ccco2)Cc2sccc2C)cc1,-6%
O=C1c2ccccc2-c2onc3c(NCCO)cc(NC4CCCCC4)c1c23,8.9µM*
O=C1NC2(CCCN(Cc3ccsc3)C2)COc2ccccc21 (stereo unspecified),0%[44.1 µM]
CCC(=O)N1CCc2cc(CNS(=O)(=O)c3cccs3)ccc21,-9%
CC1=NS(=O)(=O)N(C)C=C1C(=O)OCc1nc(-c2ccccc2F)no1,11%
NCCc1ccc(CN2C[C@@H]3CC[C@H](C2)N(Cc2ccccc2)C3)cc1,11µM*
CCc1ccccc1NC(=O)Cn1cc(C(=O)c2ccncc2)c(=O)c2cc(C)ccc21,i
CC(C)NC(=O)N1CCC2(CC1)CN(C(=O)Cc1ccccc1)CCO2,-19%
COCc1ccc2c(c1)c(OC(C)(C)C(=O)NC1CC1)nn2Cc1ccccc1,i
O=C1NCCN1C1CCN(Cc2ccccc2)CC1,-4%[44.1 µM]
CN1CCN(c2nc3c(S(=O)(=O)c4ccc(Cl)cc4)nnn3c3ccsc23)CC1,10µM*
COC1CCOC2(CCN(C(=O)Nc3ccccc3F)CC2)C1 (stereo unspecified),9%
Cc1ccc(-c2nc3cc(Cl)ccc3o2)cc1NC(=O)c1cc([N+](=O)[O-])ccc1N1CCOCC1,-3%
COc1cccc(Nc2cc3[nH]ccc3c(C(=O)NCc3c(C)cc(C)[nH]c3=O)n2)c1,11µM*
COC[C@H]1C[C@@H](NCc2ccc(F)cc2)[C@H](O)[C@@H]1O,i
O=C(Cn1cccc1-c1nc(-c2ccccc2)no1)Nc1cccc(Cl)c1,2.5µM*
Cc1ccccc1CN1CCCC(COc2ccccc2C(=O)N2CCCC2)C1 (stereo unspecified),-28%
SMILES,Pf Dd2 growth
CCCN1CCN(C(=O)[C@H]2CCC[C@H]2NC(=O)c2ccc(OC)nc2)CC1,-12%
Cc1cc2nc3n(c(=O)c2n1CC(=O)Nc1cccc(C#N)c1)CCCCC3,-24%
CC1(C)OC(=O)N(CC(=O)N2CCC(Cc3noc(C4CC4)n3)CC2)C1=O,15%
CCN1CCC(N(Cc2ccc3c(c2)OCO3)C(=O)Nc2cccc(C)c2C)CC1,18%
NC(=O)[C@@H]1CN(C(=O)C2CCCC2)C[C@H]1COc1ccccc1,4%
CCn1nc(C(=O)N2CCCC3(CN(C)C(=O)O3)C2)cc1C (stereo unspecified),-1%
Cc1ccncc1C(=O)N1C[C@@H](Oc2ccccc2)C[C@H]1C(=O)N1CCCC1,3%
COCc1cc(C[C@H]2CNCC[C@H]2CC(=O)NCc2cccs2)no1,-2%[44.1 µM]
COc1ccc(-c2cc3c(ccn3C)c(C(=O)NCCC(N)=O)n2)cc1OC,-9%[44.1 µM]
COc1ccc(-c2nc3ccccc3n2Cc2ccc(Cl)cc2)cc1,-10%
O=C(NCCc1ccccc1)N1CCCC(c2nc(C3CCOCC3)no2)C1 (stereo unspecified),2%
Cc1ccc(C(=O)N2CCC(n3cc(-c4nc(-c5ccccc5)no4)nn3)C2)cc1C (stereo unspecified),-10%
CCc1ccc(NC(=O)CN(c2ccc(C)cc2)S(=O)(=O)c2c(C)nn(C)c2C)cc1,-13%
NC(=O)C1CCN(CC2(O)CCCN(CCCc3ccccc3)C2=O)CC1 (stereo unspecified),3%
Nc1nc2c(c(=O)[nH]1)CCN(C(=O)Cc1c[nH]c3ccccc13)C2,-4%
COCCN1C(=O)[C@@H]2C[C@@H](CN2C2CCCC2)Oc2ccccc21,-30%[44.1 µM]
CCN1CCC(N(Cc2ccc3c(c2)OCO3)C(=O)Nc2cc(Cl)ccc2C(=O)OC)CC1,3.5µM*
Cc1oc(-c2ccccc2)nc1CC(=O)N1Cc2ccccc2C(O)C1 (stereo unspecified),-2%
Cc1ncc2c(n1)C[C@@H]1CC[C@H]2N1C(=O)c1ccnn1C,18%
COc1cccc(N2C(=O)NC(=NC3CCCC3)C23CCCN(C(=O)c2ccc(C)cc2)C3)c1 (stereo unspecified),20%
CC(C)OCCCNC(=O)C1Cn2cccc2C(=O)N1 (stereo unspecified),63%
CC(=O)N1CCC(N2C[C@@H]3OCC(=O)N[C@@H]3C2)CC1,1%[44.1 µM]
Cc1cccc(Cn2c(=O)n(Cc3ccccc3)c(=O)c3sc4ccccc4c32)c1,8.9µM*
CC(C)c1nc2c(c(-c3ccc(O)cc3)n1)CCN(C(=O)c1cccc(Cl)c1)CC2,7.9µM*
Fc1cccc(-c2cc(-c3cn[nH]c3)c3cncn3c2)c1,-2%[44.1 µM]
SMILES,Pf Dd2 growth
COc1ccccc1Nc1c2c(nc3ccc(NC(=O)c4cccc(OC)c4OC)cc13)CCCC2,5.6µM*
Cc1ccc(C)c(Cn2c3ccccc3c3cnn(CC(=O)N4CCCCC4)c(=O)c32)c1,32%
COc1ccc(NC(=O)c2sc3nc4c(cc3c2N)CCCCCC4)cc1,22%
CCN(CC)C(=O)CC1Sc2ncccc2N(CC(C)C)C1=O (stereo unspecified),11%
COc1ccc(-c2nc3sc(CCNC(=O)c4ccc(Br)o4)c(C)n3n2)cc1,8.9µM*
COCc1nc2nc(-c3ccccc3)c(-c3ccc(OC)cc3)cc2n1C,i
CC1CCc2nn3ccn(CC(=O)Nc4ccccc4)c(=O)c3c2C1 (stereo unspecified),i
O=C1CCCN1CCCN1C(=O)[C@@H]2C[C@@H](O)CN2C2(CN(Cc3cnc4ccccc4c3)C2)C1=O,-10%
O=C(O)CC1C(=O)NCCN1C1Cc2ccccc2C1 (stereo unspecified),9%
COCCN1C(=O)c2ccccc2C(C(=O)Nc2ccc(C)cc2Cl)C12CCCC2 (stereo unspecified),i
NC(=O)c1ccc(CC2CCN(C(=O)C3CC3)CC2)cc1,-12%
Cc1noc(C)c1C(=O)NC1CCCc2c1[nH]c1ccc(F)cc21 (stereo unspecified),-11%
Cc1ncoc1C(=O)N1CCC2(CCCN(C3CCOCC3)C2=O)C1 (stereo unspecified),-3%
CN1CCCCCCN(S(=O)(=O)c2ccccc2)[C@H]2CCC[C@H]2C1=O,4µM*
CC(=O)N1Cc2ccccc2CC2(CCCN2CC2CCCC2)C1 (stereo unspecified),10µM*
